Results filed as inconclusive are left out. A call without a number means that no potency is given here. Calls of active or inactive are those of the source. The call rests on the fitted dose curve; in most records, active means well fitted cell-killing curve with a large enough effect; inconclusive means small, poorly fitted or top-dose-only effect, or effect the other way; inactive means no such curve, though single readings can be large or run the other way.
System: SW626
Assay: Confirmatory qHTS for gynecologic anti-cancer compounds from libraries of approved drugs and bioactive compounds; further: nearly all actives have a fitted effect of over 55% in size
Conditions: gynecologic cancer cell panel viability, ATPlite luminescence, 48 h; series mostly up to 57.6 µM
In short: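 Seeding 1,000 cells per well preceded overnight (16 h) attachment, after which 48 h drug treatment across 57.5 uM–0.977 nM (11 points) was applied. Remaining cellular ATP, detected by ATPlite luminescence, defined IC50.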
Potency means the concentration at half of the fitted maximal effect.

Row | SMILES | Potency
1 | CNc1nc(Nc2ccc(C(=O)N3CCOCC3)cc2OC)ncc1Cl | inactive
2 | CCN(CC)CCCC(C)Nc1ccnc2cc(Cl)ccc12 (configuration not stated) | inactive
3 | c1nc2nc(Nc3ccc(N4CCOCC4)cc3)nc(NC3CCCCC3)c2[nH]1 | inactive
4 | CC1(C)[C@@H](O)CC[C@]2(C)[C@H]3C(=O)C=C4[C@@H]5C[C@@](C)(C(=O)O)CC[C@]5(C)CC[C@@]4(C)[C@]3(C)CC[C@@H]12 | inactive
5 | Cc1nc2ccc(CN(C)c3ccc(C(=O)NC(CCC(=O)O)C(=O)O)s3)cc2c(=O)[nH]1 (configuration not stated) | inactive
6 | Cc1cnc(Nc2ccc(F)cc2Cl)nc1-c1c[nH]c(C(=O)NC(CO)c2cccc(Cl)c2)c1 (configuration not stated) | inactive
7 | CN1C2CCC1CC(OC(=O)[C@H](CO)c1ccccc1)C2 (some centres not stated) | inactive
8 | CN(C)/N=N/c1nc[nH]c1C(N)=O | inactive
9 | COc1cc(Nc2c(C#N)cnc3cc(OCCCN4CCN(C)CC4)c(OC)cc23)c(Cl)cc1Cl | 19.3 µM (active)
10 | Nc1ccccc1NC(=O)c1ccc(CNC(=O)OCc2cccnc2)cc1 | 3.06 µM (active)
11 | Cc1ccc(C(=O)Nc2ccc(CN3CCN(C)CC3)c(C(F)(F)F)c2)cc1C#Cc1cnc2cccnn12 | 21.7 µM (active)
12 | CCCS(=O)c1ccc2nc(NC(=O)OC)[nH]c2c1 (configuration not stated) | inactive
13 | Fc1cc(-c2cccc3ncc(-c4cnn(C5CCNCC5)c4)nc23)cc(F)c1CN1CCOCC1 | 27.3 µM (active)
14 | Cc1cnc(Nc2cccc(CN3CCOCC3)c2)nc1Nc1cccc(S(=O)(=O)NC(C)(C)C)c1 | 24.3 µM (active)
15 | CN(C[C@@H]1COCCO1)S(=O)(=O)Nc1ccc2ccc3ncc(-c4cnn(C)c4)cc3c(=O)c2c1 | inactive
16 | Cc1nc(N)nc(N)c1-c1ccc(Cl)c(Cl)c1 | 3.85 µM (active)

Row | SMILES | Potency
17 | CC(Oc1cc(-n2cnc3ccc(CN4CCN(C)CC4)cc32)sc1C(N)=O)c1ccccc1C(F)(F)F (configuration not stated) | 24.3 µM (active)
18 | O=C(CCCCCCC(=O)Nc1ccccc1)NO | 2.17 µM (active)
19 | O=C1NC(=O)C(c2cnc3ccccn23)=C1c1cn2c3c(cccc13)CN(C(=O)N1CCOCC1)CC2 | inactive
20 | CCC1C(=O)N(C)c2cnc(Nc3ccc(C(=O)NC4CCC(N5CCN(CC6CC6)CC5)CC4)cc3OC)nc2N1C(C)C (configuration not stated) | 7.69 µM (active)
21 | CCCCc1oc2ccccc2c1C(=O)c1cc(I)c(OCCN(CC)CC)c(I)c1 | 79.4 µM (active)
22 | NS(=O)(=O)c1ccc(Nc2nc(OCC3CCCCC3)c3[nH]cnc3n2)cc1 | inactive
23 | CC(C)C[C@H](NC(=O)[C@H](CCc1ccccc1)NC(=O)CN1CCOCC1)C(=O)N[C@@H](Cc1ccccc1)C(=O)N[C@@H](CC(C)C)C(=O)[C@@]1(C)CO1 | 1.09 µM (active)
24 | CN1C(=O)C(Cc2c[nH]c3ccccc23)NC1=S (configuration not stated) | inactive
25 | CN(c1nccc(=O)[nH]1)C1CCN(c2nc3ccccc3n2Cc2ccc(F)cc2)CC1 | inactive
26 | CNCc1ccc(-c2[nH]c3cc(F)cc4c3c2CCNC4=O)cc1 | inactive
27 | COc1ccccc1N1CCN(CC(O)COc2cccc3ccccc23)CC1 (configuration not stated) | inactive
28 | CN(C)C1CCN(C(=O)c2ccc(NC(=O)Nc3nc(N4CCOCC4)nc(N4CCOCC4)n3)cc2)CC1 | 0.685 µM (active)
29 | CC(C)n1nc(-c2cc3cc(O)ccc3[nH]2)c2c(N)ncnc21 | 7.69 µM (active)
30 | Cn1c(=O)c(F)c(Nc2ccc(I)cc2F)c2c(=O)n(CC(O)CO)cnc21 (configuration not stated) | 0.0544 µM (active)
31 | Cc1nc(Nc2n[nH]c3c2CN(C(=O)NC(CN(C)C)c2ccccc2)C3(C)C)c2sccc2n1 (configuration not stated) | inactive
32 | CCOC(=O)C1=C(C)NC2=C(C(=O)CC(C)(C)C2)C1c1ccc(-c2ccccc2)cc1 (configuration not stated) | inactive
